± gives the uncertainty stated by the source.
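Note: viable cell number estimated from Alamar Blue fluorescence read at 560/90, part of a single-dose primary screen of an FDA-approved drug library.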

This assay has as its system U87. As to the kind of experiment: cell viability relative to vehicle control; higher = less growth inhibition (less active). The settings on record: 10 µM; 72 h.
As to `Cn1c(NCCN(CCO)CCCc2ccc([N+](=O)[O-])cc2)cc(=O)n(C)c1=O`, the cell viability was 102 ± 3.1%.
Consider `Nc1nc(Cl)nc2c1ncn2[C@H]1C[C@H](O)[C@@H](CO)O1`, for which the cell viability was found to be 35.4 ± 1.4%.
As for `Cc1onc(-c2ccccc2)c1-c1ccc(S(N)(=O)=O)cc1`, the cell viability is 106.8 ± 0.6%.
`C[C@H]1[C@H](OC(=O)CCC(=O)O)O[C@@H]2O[C@@]3(C)CC[C@H]4[C@H](C)CC[C@@H]1[C@@]24OO3`: the cell viability was found to be 98.9 ± 1.1%.
With `O=c1cnn([C@@H]2O[C@H](CO)[C@@H](O)[C@H]2O)c(=O)[nH]1`, the cell viability came out at 94.8 ± 1.9%.
Consider `CCOC(=O)C1=C(C)NC(C)=C(C(=O)OC)C1c1cccc([N+](=O)[O-])c1` (stereo not given), for which the cell viability is 98.9 ± 2.8%.
For the compound `CN1CC(=O)N2[C@H](c3ccc4c(c3)OCO4)c3[nH]c4ccccc4c3C[C@@H]2C1=O`, the cell viability came out at 107 ± 1.3%.
In the case of `CS(=O)(=O)c1ccc(C2=C(c3ccccc3)C(=O)OC2)cc1` it was 107.7 ± 0.87%.
In the case of `C[C@]12C[C@H](O)[C@H]3[C@@H](CCC4=CC(=O)CC[C@@]43C)[C@@H]1CC[C@@H]2C(=O)CO` it was 105 ± 1.5%.
As for `O=C(c1ccc(F)cc1)C1CCN(CCn2c(=S)[nH]c3ccccc3c2=O)CC1` [Altanserin], the cell viability stood at 99.9 ± 2.9%.
Consider `COc1ccc2c3c1O[C@H]1C[C@@H](O)C=C[C@@]31CCN(C)C2` [Galanthamine], for which the cell viability was determined as 100 ± 0.85%.
Consider `CN(C)[C@@H]1C(O)=C(C(=O)NCN2CCCC2)C(=O)[C@@]2(O)C(O)=C3C(=O)c4c(O)cccc4[C@@](C)(O)[C@H]3C[C@@H]12`, for which the cell viability is 107 ± 2.1%.
Regarding `O=C(CCCN1CC=C(n2c(=O)[nH]c3ccccc32)CC1)c1ccc(F)cc1`, the cell viability came to 106 ± 1.7%.
For the compound `O=C(CCCN1CCC(O)(c2ccc(Cl)cc2)CC1)c1ccc(F)cc1` [Haloperidol], the cell viability was determined as 107.5 ± 0.44%.
Consider `Nc1ccn([C@@H]2O[C@H](CO)[C@@H](O)[C@@H]2O)c(=O)n1` [2(1H)-Pyrimidinone, 4-amino-1-D-arabinofuranosyl- [CAS]], for which the cell viability is 47.5 ± 2.9%.
With `CCOC(=O)O[C@]1(C(=O)OCCl)CC[C@H]2[C@@H]3CCC4=CC(=O)C=C[C@]4(C)[C@H]3[C@@H](O)C[C@@]21C` the figure was 104 ± 1.4%; with `C[C@@H](O)[C@H]1C(=O)N2C(C(=O)O)=C(S[C@@H]3CN[C@H](C(=O)N(C)C)C3)[C@H](C)[C@H]12`, 106.4 ± 0.79%; with `Cc1ncc([N+](=O)[O-])n1CC(C)O` (stereo not given) [1-(2-Methyl-5-nitro-imidazol-1-yl)-propan-2-ol], 102.9 ± 0.98%.
For the compound `CCCCC1=NC2(CCCC2)C(=O)N1Cc1ccc(-c2ccccc2-c2nnn[nH]2)cc1`, the cell viability is 98 ± 3.2%.
In the case of `CO[C@@H]1[C@@H](O[C@@H]2O[C@H](C)[C@@H](O[C@H]3C[C@@](C)(O)[C@@H](OC(=O)CC(C)C)[C@H](C)O3)[C@H](N(C)C)[C@H]2O)[C@@H](CC=O)C[C@@H](C)[C@@H](O)/C=C/C=C/C[C@@H](C)OC(=O)C[C@H]1O`, the cell viability was found to be 102 ± 2.2%.
Consider `COc1cc(C(=O)NC2CCCNC2)cc(OC)c1OC` (stereo not given), for which the cell viability was determined as 101 ± 4.2%.
Turning to `CCN(CC)CC(=O)Nc1c(C)cccc1C`, the cell viability came to 94.8 ± 2.8%.
`NC1CCN(c2nc3c(cc2F)c(=O)c(C(=O)O)cn3-c2ccc(F)cc2F)C1` (stereo not given): the cell viability turned out to be 98.01 ± 0.56%.
With `CC(=O)OCC(CCn1cnc2cnc(N)nc21)COC(C)=O`, the cell viability was found to be 104.2 ± 0.4%.
Take `CCC1=C(C)CN(C(=O)NCCc2ccc(S(=O)(=O)NC(=O)N[C@H]3CC[C@H](C)CC3)cc2)C1=O`: the cell viability worked out at 105 ± 2.2%.
Consider `CC(C)Oc1ccc2c(=O)c(-c3ccccc3)coc2c1`, for which the cell viability came out at 101 ± 2.6%.
With `CC(C)(O)c1ccccc1CC[C@@H](SCC1(CC(=O)O)CC1)c1cccc(/C=C/c2ccc3ccc(Cl)cc3n2)c1` the figure was 101.8 ± 0.94%; with `C[C@@H]1C[C@H]2[C@@H]3CCC4=CC(=O)C=C[C@]4(C)[C@@]3(F)[C@@H](O)C[C@]2(C)[C@H]1C(=O)CO`, 106 ± 0.2%; with `CN1CCN(C2=Nc3ccccc3Oc3ccc(Cl)cc32)CC1` [Loxapine], 102 ± 1.6%.
In the case of `C[N+]1(C)CCC(OC(=O)C(O)(c2ccccc2)C2CCCC2)C1` (stereo not given) [Glycopyrrolate] it was 103 ± 1.1%.
`O=C(NCCO[N+](=O)[O-])c1cccnc1` [Nicorandil]: the cell viability amounted to 101 ± 2.2%.
As to `CCOC(=O)OC(C)OC1=C(C(=O)Nc2ccccn2)N(C)S(=O)(=O)c2ccccc21` (stereo not given), the cell viability came out at 107 ± 1.1%.
Take `Cc1ccsc1C(=CCCN1CCC[C@@H](C(=O)O)C1)c1sccc1C`: the cell viability stood at 104 ± 1.1%.
As for `CC[C@]1(O)C[C@@H]2CN(CCc3c([nH]c4ccccc34)[C@@](C(=O)OC)(c3cc4c(cc3OC)N(C)[C@H]3[C@@](O)(C(N)=O)[C@H](O)[C@]5(CC)C=CCN6CC[C@]43[C@@H]65)C2)C1`, the cell viability was determined as 24.7 ± 8.7%.
With `COc1cc(C(=O)NS(=O)(=O)c2ccccc2C)ccc1Cc1cn(C)c2ccc(NC(=O)OC3CCCC3)cc12` the figure was 104 ± 1.1%; with `COc1ccc2c(c1)c(CC(=O)O)c(C)n2C(=O)c1ccc(Cl)cc1` [Indomethacin], 105.6 ± 0.41%.
On to `CC1(C)O[C@@H]2[C@@H](CO[C@@]3(COS(N)(=O)=O)OC(C)(C)O[C@@H]23)O1`, for which the cell viability was 129 ± 2%.
With `CCN1CCCC1CNC(=O)c1cc(S(=O)(=O)CC)c(N)cc1OC` (stereo not given) [Amisulpride], the cell viability was 101.2 ± 0.96%.
`Cc1cccc(C)c1NC(=O)C1CCCCN1C` (stereo not given): the cell viability was 106 ± 0.63%.
Turning to `CS(=O)(=O)c1ccc(-c2cc(Br)sc2-c2ccc(F)cc2)cc1`, the cell viability came to 107.7 ± 0.82%.

The values above are taken from the supplement of paper PMC3898565.
